What all share (test): NCI-60 one-dose screen, 48 h (100 = growth as untreated, 0 = no growth, -100 = all killed)
One test deals with HCT-15 colon. The note with it: 10 µM unless noted.
For another test, the system named is HT29 colon. The note with it: 10 µM unless noted.
The subject of another test is SNB-75 CNS. Particulars: 10 µM unless noted.
In a further test the test system is SNB-19 CNS. Particulars: 10 µM unless noted.
For the next test, the system named is U251 CNS. The note with it: 10 µM unless noted.
A further test has as its system SK-MEL-5 melanoma. The note with it: 10 µM unless noted.
The subject of a further test is UACC-62 melanoma. Particulars: 10 µM unless noted.
A further test relates to LOX IMVI melanoma. The note with it: 10 µM unless noted.
The test system of the next test is SK-MEL-28 melanoma. The note with it: 10 µM unless noted.
The next test has as its system SK-MEL-2 melanoma. Particulars: 10 µM unless noted.
The next test relates to EKVX NSCLC. The note with it: 10 µM unless noted.
The test system of the next test is SN12C renal. Particulars: 10 µM unless noted.
The test system of a further test is UO-31 renal. The note with it: 10 µM unless noted.
The next test deals with TK-10 renal. The note with it: 10 µM unless noted.
The subject of another test is A498 renal. Particulars: 10 µM.
For a further test, the system named is HL-60(TB) leukemia. Particulars: 10 µM unless noted.
In the next test the test system is CCRF-CEM leukemia. Particulars: 10 µM unless noted.
The subject of the next test is PC-3 prostate. The note with it: 10 µM unless noted.
For the next test, the system named is ACHN renal. The note with it: 10 µM unless noted.
A further test concerns CAKI-1 renal. The note with it: 10 µM unless noted.

Experimental findings from PubChem BioAssay (NCI) are described below.

SMILES strings stand for the structures. About 83,000 compounds went through this panel and 20% of them were active in at least one assay; those are over-represented in the sample as a whole.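 Values shown are percent growth following 48 h exposure of cells in 96-well plates to a single concentration of compound; below 10 was considered active.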 Values without a mark were called inactive. Activity calls are given as the source filed them.

For `Cc1c2cc(Cl)c3ccccc3c2c[n+]2ccccc12`, the growth in the test with HCT-15 colon is 103%; with HT29 colon it was 88.9%; in the test on SNB-75 CNS, -15.7% (active); with SNB-19 CNS it was -26.3% (active); with U251 CNS it was 0.443% (active); in the test on SK-MEL-5 melanoma it was -43.5% (active). In addition, the growth in the test with UACC-62 melanoma is 29.1%; in the test on LOX IMVI melanoma it was 84.6%; in the test with SK-MEL-28 melanoma, -27.2% (active); in the test on SK-MEL-2 melanoma it was -16.6% (active); with EKVX NSCLC it was 43.2%; with SN12C renal, -19.4% (active). Moreover, the growth with UO-31 renal was 62%; in the test on TK-10 renal, 93.3%; with A498 renal it was 90.2%; in the test with HL-60(TB) leukemia it was 62.3%; with CCRF-CEM leukemia, 35.5%.
For `CCOC(=O)[C@@H](C)C[C@H](Cc1ccccc1)NC(=O)c1nc([C@@H](C[C@H](C(C)C)N(C)C(=O)[C@@H](NC(=O)[C@H]2CCCCN2C)C(C)C)OC(C)=O)sc1CCOCc1ccccc1`, the growth in the test with HCT-15 colon is -30.5% (active); with HT29 colon, -50.7% (active); in the test on SNB-19 CNS, 4.69% (active); with U251 CNS, -32.4% (active); in the test on PC-3 prostate, 5.66% (active); in the test with SK-MEL-5 melanoma it was -39.7% (active). Moreover, the growth is 4.15% (active) with UACC-62 melanoma; -54.4% (active) in the test on LOX IMVI melanoma; -23.7% (active) in the test on SK-MEL-28 melanoma; -50.6% (active) in the test on SK-MEL-2 melanoma; 10.8% with EKVX NSCLC; -58.9% (active) with SN12C renal. The growth was -56.3% (active) in the test on UO-31 renal; -6.54% (active) in the test with TK-10 renal; -22% (active) in the test on ACHN renal; -23.5% (active) with CAKI-1 renal; -62.9% (active) in the test with HL-60(TB) leukemia; 0.263% (active) with CCRF-CEM leukemia.
Consider `COC(=O)CCC1=C(C)c2cc3[n-]c(cc4nc(cc5[n-]c(cc1n2)c(CCC(=O)OC)c5C)C=C4C)cc3C.[Cd+2]`, for which the growth in the test on HCT-15 colon is 35.5%; with HT29 colon it was 28.8%; in the test with SNB-19 CNS it was 73.9%; with U251 CNS, 61%; in the test on PC-3 prostate it was 33.9%; in the test with SK-MEL-5 melanoma it was -7.46% (active). Besides, the growth with UACC-62 melanoma is 24.1%; with LOX IMVI melanoma, 44.3%; in the test with SK-MEL-28 melanoma it was 68.8%; in the test on SK-MEL-2 melanoma, 32.4%; in the test on EKVX NSCLC, 62.2%; in the test on SN12C renal it was 71.2%. Moreover, the growth is 71.7% with UO-31 renal; 33.4% in the test on TK-10 renal; 67.9% in the test on ACHN renal; 63.3% in the test on CAKI-1 renal; 34.4% with A498 renal.
Consider `Nc1nc([Se])c2ncn(C3OC(CO)C(O)C3O)c2n1` (stereo not drawn), for which the growth with HCT-15 colon is 85.6%; in the test with HT29 colon, 55.2%; in the test with SNB-19 CNS, 98%; in the test on U251 CNS, 94.6%; in the test with PC-3 prostate, 93.4%; in the test with SK-MEL-5 melanoma it was 92.2%. The growth is 68.5% in the test on UACC-62 melanoma; 10.1% in the test with LOX IMVI melanoma; 98.9% in the test on SK-MEL-28 melanoma; 104% in the test on SK-MEL-2 melanoma; 62.9% with EKVX NSCLC; 94.7% with SN12C renal. The growth with UO-31 renal is 84.9%; in the test with TK-10 renal, 59.6%; in the test on ACHN renal it was 84.3%; with A498 renal, 95.3%; in the test on HL-60(TB) leukemia it was 41.7%; in the test on CCRF-CEM leukemia, 16.3%.
As to `[Cl][Hg][c]1cc(Br)cc(Br)c1`, the growth is 38.2% in the test on HCT-15 colon; 46.4% in the test on HT29 colon; 17% in the test with SNB-19 CNS; -55.9% (active) with U251 CNS; 50.3% with PC-3 prostate; 22.1% with SK-MEL-5 melanoma. Further, the growth is 47% in the test with UACC-62 melanoma; 9.91% (active) with LOX IMVI melanoma; 59.5% in the test on SK-MEL-28 melanoma; 41.3% in the test with SK-MEL-2 melanoma; 80% in the test with EKVX NSCLC; 24% with SN12C renal. For the same compound, the growth was 102% with UO-31 renal; 121% with TK-10 renal; 75.4% in the test with A498 renal; -27% (active) in the test on HL-60(TB) leukemia; 1.44% (active) with CCRF-CEM leukemia.
Consider `COC(C(=O)[C@@H](O)[C@@H](C)O)[C@@H]1Cc2cc3cc(O[C@H]4C[C@@H](O[C@H]5C[C@@H](O)[C@H](O)C(C)O5)[C@H](O)C(C)O4)c(C)c(O)c3c(O)c2C(=O)[C@H]1O[C@H]1C[C@@H](O[C@H]2C[C@@H](O[C@H]3C[C@@H](O)[C@@H](O)C(C)O3)[C@@H](O)C(C)O2)[C@H](O)C(C)O1` (stereo partly drawn), for which the growth in the test with HCT-15 colon is 47.7%; in the test with HT29 colon it was -11.9% (active); in the test on SNB-19 CNS, 11.7%; in the test with U251 CNS it was 1.11% (active); in the test with PC-3 prostate it was 21.6%; in the test on SK-MEL-5 melanoma it was -49.2% (active). Further, the growth with UACC-62 melanoma is -52.2% (active); in the test on LOX IMVI melanoma, -10.6% (active); with SK-MEL-28 melanoma, -9.88% (active); in the test with SK-MEL-2 melanoma it was -61.3% (active); in the test with EKVX NSCLC it was 24.4%; with SN12C renal it was 7.47% (active). Further, the growth in the test on UO-31 renal was -3.24% (active); in the test with TK-10 renal, 12.1%; with ACHN renal, 0.535% (active); with CAKI-1 renal, 12.6%; with A498 renal, -39.9% (active); in the test on HL-60(TB) leukemia, 30.5%. Further, the growth in the test with CCRF-CEM leukemia was 29.4%.
For `O=C(Nc1ccc([As]=[As]c2ccc(NC(=O)c3ccccc3)cc2)cc1)c1ccccc1` (stereo not drawn), the growth in the test on HCT-15 colon was -79.6% (active); in the test on HT29 colon it was -35.7% (active); in the test with SNB-75 CNS, -97% (active); in the test with U251 CNS, -78.6% (active); in the test with PC-3 prostate it was -86.2% (active); in the test on SK-MEL-5 melanoma, -99.6% (active). Further, the growth was -52.2% (active) in the test with LOX IMVI melanoma; -94% (active) in the test on SK-MEL-28 melanoma; -81.4% (active) with SK-MEL-2 melanoma; -69.1% (active) in the test on EKVX NSCLC; -96.7% (active) in the test on UO-31 renal; -80.2% (active) in the test on CAKI-1 renal. In addition, the growth with A498 renal was -97.5% (active); in the test on HL-60(TB) leukemia, -53.9% (active).
For `Clc1ccc(CO/N=C(\Cn2ccnc2)c2ccc(Cl)cc2Cl)c(Cl)c1`, the growth in the test with HCT-15 colon was 6.36% (active); with HT29 colon it was -19.4% (active); with SNB-19 CNS, 17.7%; in the test on U251 CNS it was -21.2% (active); with PC-3 prostate it was 4.16% (active); in the test on SK-MEL-5 melanoma, -93.5% (active). The growth in the test with UACC-62 melanoma is 1.19% (active); with LOX IMVI melanoma it was -47.4% (active); in the test on SK-MEL-28 melanoma it was 28%; in the test with SK-MEL-2 melanoma, -48% (active); in the test on EKVX NSCLC, 6.63% (active); with SN12C renal, 2.12% (active). In addition, the growth in the test with UO-31 renal is -3% (active); in the test on ACHN renal, 6.26% (active); in the test on CAKI-1 renal, 1.17% (active); in the test with A498 renal, -5.95% (active); in the test on HL-60(TB) leukemia it was -23% (active); in the test with CCRF-CEM leukemia it was -13.1% (active).
